# Reference: PubChem BioAssay
# Values without a mark were called inactive. For part of these data: Results with a measured potency or affinity are listed apart. Calls of active or inactive are those of the source. Unless noted, the rule behind the calls is not given here.
# What was measured:
# [1] = antimalarial activity against Dd2 strain (AID 2302;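 active = growth inhibition above 50% at the single 2 µM test dose, taken to imply half-maximal potency below 2 µM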;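 note: 0% = DMSO untreated growth and 100% = chloroquine plus artemisinin killed control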); settings: P. falciparum Dd2 in RBCs, LDH growth readout, 72 h; at 2 µM; hits give high values
# [2] = human hepatoma cell viability loss – ATP luminescence, cytotoxicity control for P. falciparum antimalarial project, primary screen (AID 2303;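 active = inhibition above 50%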;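 note: 0% = DMSO wells and 100% = digitonin-killed cells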); settings: HepG2 viability, 24-48 h, at 10 µM, hits give high values
# [3] = target: L-lactate dehydrogenase (Plasmodium falciparum (isolate CDC / Honduras)) (UniProt Q27743); assay: PfLDH activity inhibition – cell lysate, 3D7 strain, counter-screen for P. falciparum growth inhibition project (AID 2304);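 note: 0% = vehicle and 100% = reference inhibitor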; settings: P. falciparum 3D7 crude extract, LDH APAD/NBT absorbance; at 2 µM; hits give high values
# Chain of L-lactate dehydrogenase (Plasmodium falciparum (isolate CDC / Honduras)) (Q27743 whole entry, looked up): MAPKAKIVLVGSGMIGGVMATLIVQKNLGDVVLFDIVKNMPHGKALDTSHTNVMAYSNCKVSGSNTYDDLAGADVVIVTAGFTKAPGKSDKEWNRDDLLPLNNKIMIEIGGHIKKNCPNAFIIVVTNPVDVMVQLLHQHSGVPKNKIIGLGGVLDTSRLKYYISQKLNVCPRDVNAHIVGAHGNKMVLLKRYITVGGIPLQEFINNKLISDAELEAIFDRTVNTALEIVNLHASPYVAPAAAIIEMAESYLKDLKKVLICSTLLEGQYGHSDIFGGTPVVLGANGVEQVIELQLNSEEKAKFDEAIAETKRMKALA
# [4] = inhibition of 3D7 malaria parasite growth – strain 3D7 (AID 2306);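 note: 0% = DMSO wells and 100% = chloroquine plus artemisinin control wells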; settings: P. falciparum 3D7 erythrocytic growth, LDH absorbance, 72 h; at 2 µM; hits give high values
# [5] = target: Calcium-dependent protein kinase 1 (Plasmodium falciparum (isolate 3D7)) (UniProt P62344); assay: PfCDPK1 kinase inhibitors, biochemical, TCAMS library (AID 1159585; cut-off not given, nearly all actives have IC50 up to about 0.98 µM;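 note: inhibitors leave more ATP so luminescence rises with inhibition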); settings: recombinant PfCDPK1, Kinase-Glo ATP depletion luminescence
# Chain of Calcium-dependent protein kinase 1 (Plasmodium falciparum (isolate 3D7)) (P62344 whole entry, looked up): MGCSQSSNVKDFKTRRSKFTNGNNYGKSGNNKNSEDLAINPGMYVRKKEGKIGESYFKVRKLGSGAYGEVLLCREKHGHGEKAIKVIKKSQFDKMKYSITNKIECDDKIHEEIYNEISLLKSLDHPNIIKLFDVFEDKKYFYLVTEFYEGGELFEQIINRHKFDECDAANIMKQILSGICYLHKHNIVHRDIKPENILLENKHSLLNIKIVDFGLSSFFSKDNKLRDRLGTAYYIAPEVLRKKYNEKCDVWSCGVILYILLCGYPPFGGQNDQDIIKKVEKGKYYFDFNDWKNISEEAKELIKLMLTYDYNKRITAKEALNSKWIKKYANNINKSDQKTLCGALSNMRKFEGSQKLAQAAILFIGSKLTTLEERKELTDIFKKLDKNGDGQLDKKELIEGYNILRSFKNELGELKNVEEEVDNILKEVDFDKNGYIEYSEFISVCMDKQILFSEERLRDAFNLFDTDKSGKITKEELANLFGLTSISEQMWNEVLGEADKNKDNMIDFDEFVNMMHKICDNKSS
# [6] = target: Plasmodium falciparum protein kinase 6 (PK6, PF3D7_1337100) (UniProt Q8IDW1); assay: PfPK6 kinase inhibitors, biochemical, TCAMS library (AID 1159586); settings: recombinant PfPK6, Kinase-Glo ATP depletion luminescence
# Chain of Plasmodium falciparum protein kinase 6 (PK6, PF3D7_1337100) (Q8IDW1 1-305): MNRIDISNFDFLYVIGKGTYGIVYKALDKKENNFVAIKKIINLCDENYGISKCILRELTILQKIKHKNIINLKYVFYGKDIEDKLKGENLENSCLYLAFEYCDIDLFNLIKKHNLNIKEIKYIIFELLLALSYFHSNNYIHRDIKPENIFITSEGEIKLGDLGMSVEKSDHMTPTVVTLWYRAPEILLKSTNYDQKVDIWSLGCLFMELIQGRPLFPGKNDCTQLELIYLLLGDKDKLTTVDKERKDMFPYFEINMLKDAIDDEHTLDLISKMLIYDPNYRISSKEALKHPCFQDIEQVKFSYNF
# [7] = target: Protein kinase 7 (PK7), Plasmodium falciparum 3D7 (PF3D7_0213400) (UniProt Q7YTF7); assay: inhibition of Plasmodium PK7 catalytic activity – biochemical, TCAMS antimalarial set, Kinase-Glo luminescence (AID 1159587); settings: recombinant PfPK7, Kinase-Glo ATP depletion luminescence
# Chain of Protein kinase 7 (PK7), Plasmodium falciparum 3D7 (PF3D7_0213400) (Q7YTF7 1-343): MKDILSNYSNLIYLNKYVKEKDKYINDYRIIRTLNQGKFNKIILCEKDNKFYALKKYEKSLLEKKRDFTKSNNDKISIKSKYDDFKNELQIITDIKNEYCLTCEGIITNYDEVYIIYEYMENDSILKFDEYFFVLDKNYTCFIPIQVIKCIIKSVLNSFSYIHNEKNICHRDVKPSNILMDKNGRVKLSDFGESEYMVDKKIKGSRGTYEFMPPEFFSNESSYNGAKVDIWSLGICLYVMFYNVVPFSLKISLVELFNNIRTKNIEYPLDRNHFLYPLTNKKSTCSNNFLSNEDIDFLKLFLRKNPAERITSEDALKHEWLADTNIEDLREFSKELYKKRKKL
# [8] = target: Calcium-dependent protein kinase 4 (Plasmodium falciparum (isolate 3D7)) (UniProt Q8IBS5); assay: PfCDPK4 kinase inhibitors, biochemical, TCAMS library (AID 1159588; cut-off not given, nearly all actives have IC50 up to about 0.91 µM); settings: recombinant PfCDPK4, Kinase-Glo ATP depletion luminescence
# Chain of Calcium-dependent protein kinase 4 (Plasmodium falciparum (isolate 3D7)) (Q8IBS5 whole entry, looked up): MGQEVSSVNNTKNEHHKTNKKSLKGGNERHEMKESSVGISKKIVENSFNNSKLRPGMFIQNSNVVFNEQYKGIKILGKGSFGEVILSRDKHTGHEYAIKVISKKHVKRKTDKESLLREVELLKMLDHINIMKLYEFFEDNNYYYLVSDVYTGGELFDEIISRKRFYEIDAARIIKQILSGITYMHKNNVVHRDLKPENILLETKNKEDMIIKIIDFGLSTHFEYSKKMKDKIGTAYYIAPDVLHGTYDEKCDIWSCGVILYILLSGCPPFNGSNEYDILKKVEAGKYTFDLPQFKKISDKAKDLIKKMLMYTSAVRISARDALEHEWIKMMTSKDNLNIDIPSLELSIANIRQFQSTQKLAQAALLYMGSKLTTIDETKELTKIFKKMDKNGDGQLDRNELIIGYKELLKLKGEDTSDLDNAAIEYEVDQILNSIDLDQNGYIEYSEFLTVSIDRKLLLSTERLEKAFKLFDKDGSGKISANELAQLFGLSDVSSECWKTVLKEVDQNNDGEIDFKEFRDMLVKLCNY
Structure (SMILES),growth inhibition [1],inhibition [2],inhibition [3],growth inhibition [4],outcome [5],outcome [6],outcome [7],outcome [8]
Cc1cc2ccc(/C=C/C(=O)NC3CCC(CCN4CCc5ccc(C#N)cc5CC4)CC3)cc2[nH]1 (configuration not stated),56% (active),19%,-1%,84% (active),inactive,inactive,inactive,inactive
Cn1c(NCc2cc(F)cc3c2OCOC3)nc2cc(Nc3ccnc(Nc4cccc(CS(C)(=O)=O)c4)n3)ccc21,100% (active),-14%,-1%,102% (active),inactive,inactive,inactive,inactive
CC1(C)N=C(N)N=C(N)N1OCCCSc1ccccc1,94% (active),69% (active),0%,93% (active),inactive,inactive,inactive,inactive
CCNC[C@H]1CCCN1CCOc1ccc(-n2cnc3cc(-c4ccc(Cl)cc4)sc3c2=O)cc1OC,39%,53% (active),-11%,97% (active),inactive,inactive,inactive,inactive
O=C(Nc1nc2cc(S(=O)(=O)NCCc3cccc(F)c3)ccc2n1CCCn1ccnc1)c1ccc(Cl)cc1,8%,-24%,0%,90% (active),inactive,inactive,inactive,inactive
CN(C)CCC1CCN(CCS(=O)(=O)c2cccc(Nc3ncc(-c4cccc(F)c4)cn3)c2)CC1,12%,59% (active),-2%,96% (active),inactive,inactive,inactive,inactive
N=c1n(CCN2CCCCC2)c2ccccc2n1CC(O)c1ccc(Cl)c(Cl)c1 (configuration not stated),97% (active),50% (active),-2%,97% (active),inactive,inactive,inactive,inactive
O=[N+]([O-])c1cccc(NC(=S)N2CCCN(Cc3ccc(C(F)(F)F)cc3)CC2)c1,49%,11%,0%,90% (active),inactive,inactive,inactive,inactive
COc1cc(C(=O)N2CCOC(CCN3CCC(c4ccc(Cl)cc4)CC3)(c3ccc(Cl)c(Cl)c3)C2)cc(OC)c1OC (configuration not stated),80% (active),44%,6%,91% (active),inactive,inactive,inactive,inactive
O=C(NCc1ccc2c(c1)OCO2)c1nn(CCN2CCC(N3CCCC3)CC2)cc1-c1ccc(Cl)c(Cl)c1,17%,21%,-2%,94% (active),inactive,inactive,inactive,inactive
Cc1ccc2nc(Cl)c3cc(C(=O)NCCCN4CCCC4)sc3c2c1,40%,26%,0%,89% (active),inactive,inactive,inactive,inactive
CN(C)C(=O)n1cnc(S(=O)(=O)N(C)c2ccc(Cl)cc2)n1,80% (active),7%,3%,88% (active),inactive,inactive,inactive,inactive
O=C(Nc1ccc(F)c(Cl)c1)c1cc([N+](=O)[O-])cc2cn[nH]c12,67% (active),32%,-4%,100% (active),inactive,inactive,inactive,inactive
CCCCOP(=O)(COc1ccc(CCN(CC(O)COc2cccc3[nH]c4ccccc4c23)CC(O)COc2cccc3[nH]c4ccccc4c23)cc1)C1CCCCC1 (configuration not stated),92% (active),7%,4%,89% (active),inactive,inactive,inactive,inactive
Cc1cccc2[nH]c(-c3ccc(-c4ccc(CNCc5ccc(S(C)(=O)=O)cc5)cc4)cc3)nc12,38%,19%,-1%,93% (active),inactive,inactive,inactive,inactive
O=C(N[C@@H](Cc1ccccc1)C(=O)NCCN1CCCCC1)c1ccc(O)c(-c2ccc(Cl)c(Cl)c2)c1,97% (active),6%,-3%,99% (active),inactive,inactive,inactive,inactive
Cc1cccc2[nH]c(-c3cccc(-c4cccc(C(=O)NCCN5CCCC5)c4)c3)nc12,75% (active),21%,1%,100% (active),inactive,inactive,inactive,inactive
COC(=O)C(=O)c1c(-c2ccccc2)c(-c2ccc(OC)c(OC)c2)c2c3cc(OC)c(OC)cc3ccn12,89% (active),2%,-1%,97% (active),inactive,inactive,inactive,inactive
O=C(Nc1ccc(-c2nc3ccccc3[nH]2)cc1)c1ccc(Cl)s1,34%,16%,4%,99% (active),inactive,inactive,inactive,inactive
COc1ccc2c(NN=Cc3ccc(OC)c4ccccc34)cc(C)nc2c1,99% (active),3%,-4%,101% (active),inactive,inactive,inactive,inactive

Structure (SMILES),growth inhibition [1],inhibition [2],inhibition [3],growth inhibition [4],outcome [5],outcome [6],outcome [7],outcome [8]
COc1ccc(NC(=O)c2ccc(Br)c(C)c2)cc1N1CCN(CCCc2c[nH]c3ccccc23)CC1,64% (active),21%,0%,102% (active),inactive,inactive,inactive,inactive
CCc1c(C)nc(-n2nc(C)cc2NC(=O)c2cccc3ccccc23)[nH]c1=O,89% (active),39%,1%,98% (active),inactive,inactive,inactive,inactive
CCc1nc(N)nc(N)c1CCCOc1ccccc1Cl,13%,61% (active),1%,92% (active),inactive,inactive,inactive,inactive
CCN1CCC(N(Cc2ccc(-c3ccc(C(F)(F)F)cc3)cc2)C(=O)Cn2c(CCc3cccc(F)c3F)cc(=O)c3ccc(OCc4ccccc4)cc32)CC1,86% (active),60% (active),3%,102% (active),inactive,inactive,inactive,inactive
O=C(Nc1ccc(Cl)cc1)N1CCN(C2CCCCC2)CC1,-6%,17%,-3%,93% (active),inactive,inactive,inactive,inactive
NCc1ccc(CNCc2ccc(-c3ccc(-c4nc5ccc(F)cc5[nH]4)cc3)cc2)cc1,99% (active),12%,-3%,100% (active),inactive,inactive,inactive,inactive
O=C(c1ccc(Cl)cc1Cl)N1CCCC(C(F)(F)F)C1 (configuration not stated),47%,6%,3%,95% (active),inactive,inactive,inactive,inactive
COc1ccc(CCC(C)(C)NCC(O)c2cccc(C(F)(F)F)c2)cc1 (configuration not stated),98% (active),26%,3%,99% (active),inactive,inactive,inactive,inactive
O=C(/C=C/c1ccc(Cl)c(Cl)c1)NCCCCCN1CCC(NC(=O)NC2CCCC2)CC1,31%,21%,-1%,99% (active),inactive,inactive,inactive,inactive
O=C(Nc1cccc(-c2cccc(-c3nc4ccc(C(F)(F)F)cc4[nH]3)c2)c1)c1ccc(=O)[nH]n1,26%,63% (active),0%,103% (active),inactive,inactive,inactive,inactive
COc1cc(NC(=O)CCCN2CCN(c3cccc(Cl)c3Cl)CC2)ccc1N1CCN(C(C)C)CC1,59% (active),31%,4%,99% (active),inactive,inactive,inactive,inactive
O=C(/C=C/c1ccc(Cl)c(Cl)c1)N1CCC(C(O)CN2CCC(c3c[nH]c4ccccc34)CC2)CC1 (configuration not stated),46%,14%,-4%,99% (active),inactive,inactive,inactive,inactive
COc1cccc(-c2cc(C(=O)NC3CCC(N4CCC(c5ccccc5C)CC4)CC3)[nH]n2)c1 (configuration not stated),58% (active),60% (active),-2%,99% (active),inactive,inactive,inactive,inactive
Cc1cc(NCCC(=O)Nc2ccccc2)nc(NCCc2ccc(F)cc2)n1,43%,26%,2%,101% (active),inactive,inactive,inactive,inactive
O=C(/C=C/c1ccc(Cl)c(Cl)c1)N1CCN(C(=O)Nc2cccc(C(F)(F)F)c2)CC1,100% (active),53% (active),4%,99% (active),inactive,inactive,inactive,inactive
c1cc(CNC2Cc3ccccc3C2)cc(-c2cnc(N3CCNCC3)nc2)c1,65% (active),43%,-9%,93% (active),inactive,inactive,inactive,inactive
CC1(C)[C@H]2CC[C@@H](CNc3nc(NCCc4cnc[nH]4)nc(Nc4ccc5c(c4)OCO5)n3)[C@@H]1C2,88% (active),3%,-4%,101% (active),inactive,inactive,inactive,inactive
CC1(C)[C@H]2CC[C@@H](CNc3nc(NCCc4cnc[nH]4)nc(NCc4cc(F)ccc4F)n3)[C@@H]1C2,91% (active),0%,6%,100% (active),inactive,inactive,inactive,inactive
COCCN1CCC(CNCC(C)(C)c2nc(-c3ccc(Cl)c(O)c3)c(-c3ccncc3)[nH]2)CC1,2%,-15%,-1%,102% (active),inactive,inactive,inactive,inactive
